# Measured values: PubChem BioAssay
# Values joined by “and” are separate entries in the source; they are usually repeats but may differ in a detail not shown here. Equal entries are not always repeated. Records with an inconclusive call do not appear. For some assays here: Measured potencies and affinities stand elsewhere. Active and inactive are the calls of the source. Unless noted, no rule for the calls is given here.
# Experiments:
# [1] = growth inhibition of DIPG glioma cells, dose response, cell-based, SU-DIPG-IV, MIPE4.0, CellTiter-Glo, qHTS (AID 1347063; cut-off not given, nearly all actives have AC50 up to about 30 µM;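 also: compound exposure lasted 48 hours before the viability readout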); settings: SU-DIPG-IV viability, CellTiter-Glo ATP luminescence
# [2] = viability loss in pontine glioma line – cell-based, SU-DIPG-XXV, MIPE5.0, CellTiter-Glo, qHTS, dose response (AID 1347065; cut-off not given, nearly all actives have AC50 up to about 26 µM;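 also: cells exposed to compound for 48 hours before ATP readout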); settings: CellTiter-Glo ATP luminescence
# [3] = LFS_MB_1R medulloblastoma cell growth inhibition, synergistic combos for chromothripsis tumors, cisplatin or BGB combos (AID 1671452; in the data active = inhibition above about 80%;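 also: cells exposed for 96 hours before readout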); settings: LFS_MB_1R medulloblastoma cells, stronger effect = higher value
# [4] = CRL2098 osteosarcoma cell growth inhibition, synergistic combos for chromothripsis tumors, BGB or cisplatin IC20 combos (AID 1671454; in the data active = inhibition above about 80%;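 also: cells exposed for 96 h before readout; 0% = vehicle DMSO and 100% = killing by high DMSO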); settings: CRL2098 osteosarcoma cells, drug combinations, stronger effect = higher value
# [5] = MDA-MB-436 breast carcinoma cell growth inhibition, synergistic combos for chromothripsis tumors, BGB or cisplatin combos (AID 1671458); settings: MDA-MB-436 breast carcinoma growth inhibition, drug combinations, stronger effect = higher value;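 also: cells exposed for 96 hours; 0% = vehicle DMSO and 100% = killing by high DMSO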
# [6] = growth inhibition of BT084 medulloblastoma cells, cell-based, ICGC_MB145, cisplatin and BGB IC40 combos (AID 1671461; in the data active = inhibition above about 80%;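 also: cells exposed to drugs for 96 hours; 0% = vehicle DMSO and 100% = high DMSO full killing control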); settings: drug combinations, stronger effect = higher value
# [7] = growth inhibition of RCMB18 medulloblastoma cells, cell-based, cisplatin and BGB IC40 combos (AID 1671462; in the data active = inhibition above about 80%;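 also: cells exposed to compound for four days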); settings: stronger effect = higher value
# [8] = growth inhibition of CRL1545 osteosarcoma cells, cell-based, cisplatin and BGB IC20 combos (AID 1671464; in the data active = inhibition above about 80%;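 also: cells exposed to compound for 96 hours before readout; 0% = vehicle DMSO and 100% = high DMSO killing control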); settings: stronger effect = higher value
# [9] = phospholipid biosynthesis inhibitors in animal cells, primary screen, cell-based, LOPAC library, screen 4 (AID 1347384); settings: phospholipid biosynthesis inhibition screen, at 10 µM
# [10] = inhibitors of Cryptococcus chitosan production, flow cytometry, Cibacron Brilliant Red staining (AID 1347148); settings: Cryptococcus neoformans chitosan, stronger effect = lower value; at 10 µM unless noted;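 also: compound exposure lasted three days at 37 degrees C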
# [11] = test system: Hepatitis C virus NS3 helicase; assay: HCV NS3 helicase inhibitors, primary screen, biochemical, fluorescence polarization, LOPAC1280 library (AID 687035; in the data active = inhibition above about 37%); settings: Purified HCV NS3 helicase, Cy5-dT15 ssDNA binding fluorescence polarization; stronger effect = higher value; concentration not given here
# [12] = Cy5 fluorescence quenching or enhancement artefacts, artefact control for HCV NS3 helicase inhibitor project, biochemical, LOPAC1280 (AID 687037); settings: Cy5-DNA-NS3h complex fluorescence interference counterscreen
# [13] = suppressors of polyQ aggregation in yeast, 75Q-TubU reporter (AID 1593); settings: Yeast 75Q polyglutamine aggregation reporter
# [14] = rescue of polyQ-huntingtin neuronal dysfunction in worms, whole organism, C. elegans mechanosensory neurons, N-terminal huntingtin (AID 1599); settings: touch response, stronger effect = higher value
# [15] = inhibitors of mitochondrial cytochrome c release, biochemical, purified mitochondria (AID 1603); settings: stronger effect = lower value;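 also: mouse liver mitochondria challenged with calcium chloride; signal normalized to the plate average as 100%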
# [16] = inhibitors of polyQ protein aggregation (AID 1604); settings: polyglutamine-induced protein aggregation inhibition assay; stronger effect = higher value; tested at 2.5 µM
# [17] = enhancers of glutamate uptake in motor neurons, MN-1 cell line (AID 1612); settings: MN-1 motor neuron cells, stronger effect = higher value;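 also: tested at 1 µM final; 0% = mean of DMSO vehicle wells on each plate; positive means more glutamate uptake than control and negative means less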
# [18] = suppressors of polyglutamine aggregation in yeast, 75Q-TubH (AID 1616); settings: S. cerevisiae 75Q-TubH polyglutamine aggregation suppression; stronger effect = higher value
# [19] = measured here: combination with BGB IC40, at 0.05 µM
# [20] = measured here: combination with cisplatin, at 0.5 µM
# [21] = measured here: combination with cisplatin, at 5 µM
# [22] = measured here: combination with BGB at IC20, at 0.5 µM
# [23] = measured here: combination with cisplatin at IC20, at 0.5 µM
# [24] = measured here: BGB combination, at 0.5 µM
# [25] = measured here: BGB combination, at 5 µM
# [26] = measured here: cisplatin combination, at 0.5 µM
# [27] = measured here: cisplatin combination, at 5 µM
# [28] = cisplatin combination, at 0.5 µM
# [29] = measured here: BGB IC40 combination 0.05 uM, at 0.05 µM
# [30] = measured here: BGB IC40 combination, at 0.05 µM
# [31] = measured here: with BGB IC20 combination, at 0.5 µM
# [32] = measured here: with cisplatin IC20 combination, at 0.5 µM
smiles,measurement,setting,value
CC[C@H](NC(C)C)[C@H](O)c1ccc(O)c2[nH]c(=O)ccc12,outcome,[1],inactive
same,outcome,[2],inactive
Fc1ccc(Cl)cc1-c1nc(Nc2ccncc2)c2nccnc2n1,outcome,[1],inactive
COc1nccc(-c2c(-c3ccc(F)cc3)ncn2C2CCC(O)CC2)n1 (configuration not stated),outcome,[1],inactive
O=c1ncccn1[C@@H]1O[C@H](CO)[C@@H](O)[C@H]1O,inhibition,[3]; at 0.5 µM,-27.9% (inactive)
same,inhibition,[3]; [19],-35.3%
same,inhibition,[3]; [20],-51%
same,inhibition,[3]; [21],-58.9%
same,inhibition,[4]; at 0.5 µM,-74.1% (inactive)
same,inhibition,[4]; [22],-48.3%
same,inhibition,[4]; [23],-120%
same,inhibition,[5]; at 0.5 µM,-13.6% (inactive)
same,inhibition,[5]; [24],-17.7%
same,inhibition,[5]; [25],-15.1%
same,inhibition,[5]; [26],-10.4%
same,inhibition,[5]; [27],-7.02%
same,inhibition,[6]; at 0.5 µM,-5.93% (inactive)
same,inhibition,[6]; [28],-27.2%
same,inhibition,"[6]; cisplatin combination, at 5 µM",-19.4%
same,inhibition,[6]; [29],-6.16%
same,inhibition,"[6]; single agent, at 5 µM",-11.2%
same,inhibition,[7]; at 0.5 µM,-16.2% (inactive)
same,inhibition,"[7]; cisplatin combo, at 5 µM",-19.8%
same,inhibition,[7]; [30],3.99%
same,inhibition,[7]; [20],-35.7%
same,inhibition,"[7]; single agent, at 5 µM",-29.5%
same,inhibition,[8]; at 0.5 µM,-31.3% (inactive)
same,inhibition,[8]; [31],-27.5%
same,inhibition,[8]; [32],-35.4%
same,inhibition,"[8]; single agent, at 0.05 µM",-12.6%
same,inhibition,"[8]; single agent, at 5 µM",-36.3%
COc1ccc(Br)cc1S(=O)(=O)NC(=O)/C=C/c1ccccc1Cc1ccc2ccccc2c1,outcome,[9],inactive
O=C1CCc2c(ccc3ccccc23)O1,fold fluorescence,[10],3.79 [at 252.2 µM] (inactive)
COc1ccccc1N1CCN(CCN2C(=O)CC3(CCCC3)CC2=O)CC1,inhibition,[11],-5% (inactive)
same,fluorescence ratio (interference),[12],1 (inactive)
same,outcome,[9],inactive
Cn1cc(C2=C(c3ccc(Cl)cc3Cl)C(=O)NC2=O)c2ccccc21,inhibition,[11],-3% (inactive)
same,fluorescence ratio (interference),[12],1 (inactive)
same,outcome,[9],inactive
CC(C)(C)c1cc(O)c(C(C)(C)C)cc1O,fold fluorescence,[10],11.1 [at 224.9 µM] (inactive)
Clc1cccc(Nc2nnc(-c3ccccc3)c3ccccc23)c1,fold fluorescence,[10],8.57 [at 150.7 µM] (inactive)
CC(C)(C)n1nc(-c2ccc(Cl)cc2)c2c(N)ncnc21,fold fluorescence,[10],4.87 [at 165.7 µM] (inactive)
O=C1C(SCCO)=C(SCCO)C(=O)c2ccccc21,inhibition,[11],-3% (inactive)
same,fluorescence ratio (interference),[12],1 (inactive)
same,fold fluorescence,[10],6.37 [at 161.1 µM] (inactive)
same,outcome,[9],inactive
O=S(=O)(c1cccc2c(Cl)cccc12)N1CCCNCC1,inhibition,[11],-2% (inactive)
same,fluorescence ratio (interference),[12],1 (inactive)
same,fold fluorescence,[10],11.9 [at 153.9 µM] (inactive)
same,outcome,[9],inactive
COc1cc(/C=C(\C#N)C(N)=O)cc(CSc2nc3ccccc3s2)c1O,fold fluorescence,[10],9.44 [at 125.8 µM] (inactive)
COC(=O)c1c(C)[nH]c(C)c1C(=O)c1ccccc1Cc1ccccc1,inhibition,[11],-1% (inactive)
same,fluorescence ratio (interference),[12],1 (inactive)
same,fold fluorescence,[10],5.89 [at 143.9 µM] (inactive)
same,outcome,[9],inactive
COc1ccc(CCN(C)CCc2ccc(OC)c(OC)c2)cc1OC,inhibition,[11],-1% (inactive)
same,fluorescence ratio (interference),[12],1 (inactive)
same,fold fluorescence,[10],2.96 [at 139.1 µM] (inactive)
same,outcome,[9],inactive
CCCCCCCC/C=C\CCCCCCCC(N)=O,fold fluorescence,[10],4.91 (inactive)
CN(C)CCCn1cc(C2=C(c3c[nH]c4ccccc34)C(=O)NC2=O)c2ccccc21,fold fluorescence,[10],5.95 [at 121.2 µM] (inactive)
Fc1cccc(/C=N/N=C/c2cccc(F)c2)c1,outcome,[9],inactive
CCN(CC)CCCCNc1ncc2cc(-c3c(Cl)cccc3Cl)c(NC(=O)NC(C)(C)C)nc2n1,outcome,[9],inactive
COCc1nc2c([nH]1)c(=O)n(C)c(=O)n2CC(C)C,inhibition,[11],-4% (inactive)
same,fluorescence ratio (interference),[12],0.9 (inactive)
same,fold fluorescence,[10],4.02 [at 187.8 µM] (inactive)
same,outcome,[9],inactive
O=C(NCCCCCCNC(=O)ON=C1CCCCC1)ON=C1CCCCC1,fold fluorescence,[10],7.89 [at 126.7 µM] (inactive)
Cc1cccc(C(=O)NCN2CCN(c3ccccc3C#N)CC2)c1,inhibition,[11],-3% (inactive)
same,fluorescence ratio (interference),[12],1 (inactive)
same,outcome,[9],inactive
NS(=O)(=O)C#Cc1ccccc1,inhibition,[11],0% (inactive)
same,fluorescence ratio (interference),[12],1 (inactive)
same,outcome,[9],inactive
N.N.O=C(O)C1(C(=O)O)CCC1.[Pt],score,[13],1.14
same,rescue above control,[14],12.6
same,cytochrome c release ratio,[15],0.66
same,inhibition of aggregation,[16],37.7%
same,glutamate uptake change,[17],-9.42%
same,aggregation suppression score,[18],1.13
same,inhibition,[3]; at 0.5 µM,-35.7% (inactive) and -31.6% (inactive)
same,inhibition,[3]; [19],-53% and -34.9%
same,inhibition,[3]; [20],-6.08% and -36.3%
same,inhibition,[3]; [21],-14.9% and -37.2%
same,inhibition,[4]; at 0.5 µM,-63.4% (inactive) and -87.5% (inactive)
same,inhibition,[4]; [22],-18.4% and -56.5%
same,inhibition,[4]; [23],-78.6% and -134%
same,inhibition,[5]; at 0.5 µM,-21.7% (inactive) and -6.11% (inactive)
same,inhibition,[5]; [24],-33.8% and -15%
same,inhibition,[5]; [25],3.84% and 2.53%
same,inhibition,[5]; [26],-26.3% and -12.4%
same,inhibition,[5]; [27],14% and 17.8%
same,inhibition,[6]; at 0.5 µM,-21% (inactive) and -15.1% (inactive)
same,inhibition,[6]; [28],-2.17% and -35.9%
same,inhibition,"[6]; cisplatin combination, at 5 µM",-41.8% and -20.7%
same,inhibition,[6]; [29],-10.5% and -37.9%
same,inhibition,"[6]; single agent, at 5 µM",-52.9% and -21.2%
same,inhibition,[7]; at 0.5 µM,-27.3% (inactive) and -19.1% (inactive)
same,inhibition,"[7]; cisplatin combo, at 5 µM",-0.537% and -4.06%
same,inhibition,[7]; [30],-23.2% and -16.9%
same,inhibition,[7]; [20],-19.3% and -17.8%
same,inhibition,"[7]; single agent, at 5 µM",-46.1% and -19.1%
same,inhibition,[8]; at 0.5 µM,-31.3% (inactive) and -52.7% (inactive)
same,inhibition,[8]; [31],-4.25% and -43.2%
same,inhibition,[8]; [32],-44.9% and -60%
same,inhibition,"[8]; single agent, at 0.05 µM",-23.7% and -50.6%
same,inhibition,"[8]; single agent, at 5 µM",3.56% and 6.67%
